Measurements as given in PubChem BioAssay (NCATS).
Records with an inconclusive call do not appear. Active and inactive are the calls of the source. The call rests on the fitted dose curve; in most records, active means well fitted curve in the direction sought with a large enough effect; inconclusive means small, poorly fitted or top-dose-only effect, or another doubt; inactive means no such curve, though single readings can be large; an effect the other way counts as inactive or inconclusive.

Columns and labels:
[1] = Quantitative highthroughput screen to assess conditional lethalithy of NOMO1 cells grown in RPMI1640 with untreated serum (RPMI+s) (AID 1963876); further: nearly all actives have a fitted effect of over 35% in size; further: potency means the concentration at half of the fitted maximal effect;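 on viability: 100% = DMSO wells and 0% = empty wells without cells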
Outline: (§1)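 Each medium arm—HPLM with 10% dialyzed FBS, or RPMI1640 with 5 mM glucose and 10% untreated or dialyzed FBS—was screened against an 11-point, 3-fold compound titration for 48 h at 37 °C, with CellTiter-Glo luminescence as endpoint.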

[2] = Quantitative highthroughput screen to assess conditional lethalithy of NOMO1 cells grown in RPMI1640 with dialyzed fetal bovine serum (RPMI+ds) (AID 1963877); further: nearly all actives have a fitted effect of over 30% in size; further: potency means the concentration at half of the fitted maximal effect;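 on viability: series mostly up to about 46 µM; 100% = DMSO control wells and 0% = empty wells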
Outline: as §1

[3] = Quantitative highthroughput screen to assess conditional lethalithy of P12 Ichikawa cells grown in RPMI1640 with dialyzed fetal bovine serum (RPMI+ds) (AID 1963880); settings: Potency: P12-Ichikawa viability;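 further: 100% = DMSO wells and 0% = empty wells on each plate; nearly all actives have a fitted effect of over 35% in size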
Outline: as §1

[4] = Quantitative highthroughput screen to assess conditional lethalithy of P12 Ichikawa cells grown in RPMI1640 with untreated serum (RPMI+s) (AID 1963881); settings: Potency: viability; further: nearly all actives have a fitted effect of over 35% in size; further: potency means the concentration at half of the fitted maximal effect;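 on viability: series mostly up to about 46 µM; 100% = DMSO wells and 0% = empty wells without cells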
Outline: as §1

[5] = Quantitative highthroughput screen to assess conditional lethalithy of SEM cells grown in RPMI1640 with unreated serum (RPMI+s) (AID 1963883); further: nearly all actives have a fitted effect of over 35% in size; further: potency means the concentration at half of the fitted maximal effect;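 on viability: 100% = DMSO wells and 0% = empty wells without cells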
Outline: as §1

[6] = Quantitative highthroughput screen to assess conditional lethalithy of SEM cells grown in RPMI1640 with dialyzed fetal bovine serum (RPMI+ds) (AID 1963884)
Outline: as §1

[7] = Quantitative highthroughput screen to assess conditional lethalithy of P12 Ichikawa cells grown in Human Plasma-Like Medium with dialyzed fetal bovine serum (HPLM+ds) (AID 1963879); settings: Potency: viability; further: nearly all actives have a fitted effect of over 35% in size; further: potency means the concentration at half of the fitted maximal effect; on viability: series mostly up to about 46 µM
Outline: as §1

[8] = Quantitative highthroughput screen to assess conditional lethalithy of SEM cells grown in Human Plasma-Like Medium with dialyzed fetal bovine serum (HPLM+ds) (AID 1963882); further: nearly all actives have a fitted effect of over 35% in size; further: potency means the concentration at half of the fitted maximal effect; on viability: series mostly up to about 46 µM
Outline: as §1

[9] = Cellular viability qHTS for adrenocortical cancer (ACC) cell line SW-13 (AID 1963989); settings: SW-13 ACC cells viability, CellTiter-Glo, 48 h; activity (max response): hits give low values;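 further: cells grown in serum-free medium with ITS supplement; on the % scale 0 is the no-effect control and ±100 the full control effect; nearly all actives have a fitted effect of over 65% in size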
Outline: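 IC50 and maximal-response values come from four-parameter logistic fits of titration data. SW-13 cells in serum-free medium received compounds (up to 46 uM final) for 48 h before CellTiter-Glo luminescence.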

[10] = Cellular viability qHTS for adrenocortical cancer (ACC) cell line NCI-H295R (AID 1963990); further: nearly all actives have a fitted effect of over 60% in size; further: potency means the concentration at half of the fitted maximal effect
Outline: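 Adrenocortical carcinoma cells, suspended at 300 000 cells/mL in serum-free DMEM plus ITS, rested overnight before pin transfer of compound. After two days' incubation, ATP-dependent luminescence was recorded and curve-fitted.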

O=c1[nH]c(=O)n([C@H]2C[C@@H](O)[C@@H](CO)O2)cc1C=CBr
inactive: Potency [1] | Potency [2] | Potency [3] | Potency [4] | Potency [5] | Potency [6]

CCC[C@@H](NC(=O)[C@@H]1[C@H]2CCC[C@@H]2CN1C(=O)[C@@H](NC(=O)[C@@H](NC(=O)c1cnccn1)C1CCCCC1)C(C)(C)C)C(=O)C(=O)NC1CC1
inactive: Potency [1] | Potency [2] | Potency [7] | Potency [4] | Potency [8] | Potency [5] | Potency [6]

CNC(=O)c1cc(COc2nnc(Nc3ccc(Cl)cc3)c3ccoc23)ccn1
active: Potency [8] 16.6 µM | Potency [10] 12.6 µM
inactive: Potency [1] | Potency [2] | Potency [7] | Potency [3] | Potency [4] | activity (max response) [9] -21.4%

CC(C)(C(=O)NCC(F)(F)C(F)(F)F)C(=O)N[C@@H]1C(=O)Nc2ccccc2-c2ccccc21
active: Potency [1] 0.935 µM | Potency [2] 1.87 µM | Potency [7] 2.64 µM | Potency [4] 2.96 µM | Potency [5] 16.6 µM
inactive: activity (max response) [9] -5.79% | Potency [10]

CC1(C)[C@H]2CC[C@]3(C)[C@@H](C(=O)C=C4[C@@H]5C[C@@](C)(C(=O)O)CC[C@]5(C)CC[C@]43C)[C@@]2(C)CC[C@@H]1O
inactive: Potency [1] | Potency [2] | Potency [7] | Potency [3] | Potency [4] | Potency [6]

Cc1[nH]c(C=C2C(=O)Nc3ccc(S(=O)(=O)Cc4c(Cl)cccc4Cl)cc32)c(C)c1C(=O)N1CCC[C@H]1CN1CCCC1
active: Potency [8] 2.35 µM
inactive: Potency [1] | Potency [2] | Potency [7] | Potency [4]

NCc1c[nH]c(=S)n1[C@H]1CCc2c(F)cc(F)cc2C1
inactive: Potency [1] | Potency [2] | Potency [7] | Potency [4] | activity (max response) [9] -7.85% | Potency [10]
